# Compound activity from PubChem BioAssay.
# PD-1 reverse act = activators reversing PD-1 mediated T-cell inhibition; activation, % (no concentration beside the values); 29,000 tested, under 10 active; primary human CD4 T cells, PD-L1 beads, CellTiter-Glo 96 h; call rule not given here;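 further: 0% = median vehicle wells and 100% = positive control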
# STK33 kin inh = inhibitors of human STK33 kinase; Q9BYT3; ADP-Glo luminescence, MBP substrate; inhibition, % at 12.5 µM; 0.44% of 27,000 active; in the data active means inhibition above about 20%; inconclusive means no clear call, values can overlap the other calls
# Target sequence (Q9BYT3 whole entry, looked up): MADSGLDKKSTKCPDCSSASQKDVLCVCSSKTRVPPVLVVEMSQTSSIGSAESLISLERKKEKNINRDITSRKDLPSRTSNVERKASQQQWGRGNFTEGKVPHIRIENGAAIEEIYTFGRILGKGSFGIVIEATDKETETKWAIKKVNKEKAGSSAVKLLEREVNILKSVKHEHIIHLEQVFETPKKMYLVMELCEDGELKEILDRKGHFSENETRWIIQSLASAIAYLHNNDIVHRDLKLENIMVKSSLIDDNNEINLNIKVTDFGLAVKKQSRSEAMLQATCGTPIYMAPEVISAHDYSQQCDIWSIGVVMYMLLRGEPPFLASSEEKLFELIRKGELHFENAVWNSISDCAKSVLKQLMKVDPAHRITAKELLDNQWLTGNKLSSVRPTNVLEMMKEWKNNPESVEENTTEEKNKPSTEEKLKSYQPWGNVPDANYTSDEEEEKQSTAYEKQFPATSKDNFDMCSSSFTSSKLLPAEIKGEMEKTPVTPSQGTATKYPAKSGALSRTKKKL
# NOMO-1 viab = STK33 inhibitor candidate reducing NOMO-1 cell viability; AID 2330; NOMO-1 AML viability, CellTiter-Glo luminescence, 72 h; inhibition, % (no concentration beside the values); 7.5% of 37,000 active; in the data active means inhibition above about 80%; inconclusive means no clear call, values can overlap the other calls
# * marks the source's active call; other numbers are inactive results; ? = inconclusive; · = not tested or not shown; ! = not active in a repeat. Many of the other results were omitted from the sample, so hits are more common in it than they were.
SMILES,PD-1 reverse act,STK33 kin inh,NOMO-1 viab
C[C@H](CO)N1C[C@H](C)[C@@H](CN(C)Cc2ccncc2)Oc2ccc(NC(=O)Nc3ccc(C(F)(F)F)cc3)cc2C1=O,·,·,20
c1cnc2c(OCc3nc4ccccc4[nH]3)cccc2c1,-2,1,19
CN(CC(=O)Nc1ccc(Nc2ccccc2)cc1)S(=O)(=O)c1ccccc1,·,1,·
CCOc1ccc(C2(C)CC(C)(C)Nc3ccccc32)cc1 (stereo unspecified),1,·,114*
O=C(Nc1ccccc1[N+](=O)[O-])c1cccc(S(=O)(=O)Nc2ccccc2)c1,·,0,·
C[C@H](CO)N1C[C@H](C)[C@H](CN(C)Cc2ccccc2)Oc2c(NC(=O)Nc3ccc(C(F)(F)F)cc3)cccc2C1=O,·,·,74
C[C@H]1CN([C@@H](C)CO)C(=O)c2cccc(NC(=O)Nc3ccc(C(F)(F)F)cc3)c2O[C@@H]1CN(C)Cc1ccc(-c2ccccc2)cc1,-5,-1,85*
O=C(CSc1n[nH]c(-c2ccccc2)n1)Nc1ccc(F)cc1,-3,-2,40
C[C@@H]1CN([C@H](C)CO)C(=O)c2cccc(NC(=O)Nc3ccc(C(F)(F)F)cc3)c2O[C@@H]1CN(C)Cc1ccc(C(=O)O)cc1,1,·,1
Cc1ccc(S(=O)(=O)N(C)C[C@@H]2Oc3ccc(NC(=O)Nc4ccc(C(F)(F)F)cc4)cc3C(=O)N([C@@H](C)CO)C[C@H]2C)cc1,1,1,75
C[C@@H]1CN([C@H](C)CO)C(=O)Cc2cc(NS(=O)(=O)c3cccs3)ccc2O[C@@H]1CN(C)Cc1ccc(C(=O)Nc2ccccc2N)cc1,0,·,116*
CCc1c(C)nc(SCC(=O)Nc2ccc(OC)cc2)[nH]c1=O,·,-4,14
C[C@H](CO)N1C[C@H](C)[C@H](CN(C)Cc2ccc(C(=O)Nc3ccccc3N)cc2)Oc2ccc(NC(=O)NC3CCCCC3)cc2C1=O,0,·,98*
C[C@H](CO)N1C[C@H](C)[C@@H](CN(C)Cc2ccccc2)Oc2c(NC(=O)Nc3ccc(C(F)(F)F)cc3)cccc2C1=O,-7,·,115*
O=C1CN(C(=O)/C=C/c2ccccc2)C(c2ccccc2)c2cc(Br)ccc2N1 (stereo unspecified),-3,·,89*
C[C@H](CO)N1C[C@H](C)[C@H](CN(C)C(=O)Nc2cccc3ccccc23)Oc2c(NC(=O)Nc3ccc(C(F)(F)F)cc3)cccc2C1=O,·,·,77
Cc1ccc(N(C(C)C(=O)Nc2cc([N+](=O)[O-])ccc2C)S(C)(=O)=O)cc1 (stereo unspecified),·,0,11
COc1ccc(CN(C)C[C@H]2Oc3c(NC(=O)Nc4ccc(OC)cc4)cccc3C(=O)N([C@H](C)CO)C[C@@H]2C)cc1,-2,·,42
COc1ccc(-n2c(CC#N)nnc2SCc2c(C)c(C)c(C)c(C)c2C)cc1,0,·,102*
C[C@@H]1CN([C@@H](C)CO)C(=O)c2cccc(NC(=O)Nc3ccc(C(F)(F)F)cc3)c2O[C@H]1CN(C)Cc1ccc(C(=O)Nc2ccccc2N)cc1,-5,·,128*
Cc1nnc(SCC(=O)Nc2ccc(Cl)cc2O)s1,·,2,·
Cc1cc(C)n(CC(O)COc2ccc(C(=O)c3ccc(Cl)cc3)cc2)n1 (stereo unspecified),·,3,11
C[C@H]1CN([C@@H](C)CO)C(=O)c2cccc(NC(=O)CCCCCC(=O)Nc3ccccc3N)c2O[C@H]1CN(C)CC1CC1,2,·,13
O=C(CSc1nc2c(c(C(F)(F)F)n1)CCc1ccccc1-2)Nc1c(F)cc(F)cc1Br,·,-2,-8
OC(COc1ccccc1Cl)Cn1cnc2ccccc21 (stereo unspecified),0,1,18
SMILES,PD-1 reverse act,STK33 kin inh,NOMO-1 viab
C[C@@H]1CN([C@H](C)CO)C(=O)c2cccc(NC(=O)Nc3ccc(F)cc3)c2O[C@H]1CN(C)S(=O)(=O)c1ccc(Cl)cc1,·,·,12
Cc1nn(Cc2cccc(C(=O)Nc3ccc(S(=O)(=O)N4CCCCC4)cc3)c2)c(C)c1Cl,-2,-3,59
O=C(Nc1nc(-c2ccccc2)nc2c1C(=O)CCC2)c1ccccc1,0,·,-8
COc1cccc(NC(=O)CSc2nnc(-c3ccncc3)n2-c2ccc(C)cc2)c1,-2,-2,4
Cc1sc(/N=C/c2cn(Cc3ccccc3)c3ccccc23)c(C#N)c1C,0,·,64
O=C(CSc1nnnn1-c1ccccc1)Nc1ccc(-c2ccc([N+](=O)[O-])cc2)cc1,·,1,-14
Cc1noc(C)c1S(=O)(=O)Nc1ccc2c(c1)C(=O)N([C@H](C)CO)C[C@H](C)[C@H](CN(C)Cc1ccc(C(=O)Nc3ccccc3N)cc1)OCCCC[C@@H](C)O2,0,·,139*
Cc1sc2nc(SCC(=O)Nc3c(F)cc(F)cc3Br)n(C)c(=O)c2c1C,1,0,49
C[C@@H]1CCCCO[C@@H](CN(C)CC2CCCCC2)[C@@H](C)CN([C@H](C)CO)C(=O)c2cc(NC(=O)c3ccccc3)ccc2O1,0,1,117*
O=C(COc1ccccc1C(=O)Nc1cccc(Cl)c1Cl)Nc1ccc(N2CCOCC2)c(Cl)c1,-2,3,30
COc1ccc(C(=O)Nc2ccc(Cc3ccc(NC(=O)c4ccc(OC)cc4)c(O)c3)cc2O)cc1,3,4,-22
COc1ccc([Si](C)(C)[C@@H]2[C@@H](CCO)O[C@]3(C(=O)N(Cc4ccc(NC(C)=O)cc4)c4ccccc43)[C@H]2C)cc1,·,15,·
COC(=O)c1ccc(Cl)c(NC(=O)CN(c2ccccc2Br)S(C)(=O)=O)c1,1,2,95*
c1ccc(-c2nc(C34CC5CC(CC(C5)C3)C4)co2)cc1,-1,·,99*
COC(=O)c1ccc(NC(=O)CN(c2ccccc2Br)S(C)(=O)=O)cc1,1,-6,15
CC1CC(=O)c2cc(O)c(O)cc2C1 (stereo unspecified),-1,-9,24
COc1ccc(NC(=O)Nc2cccc3c2O[C@@H](CN(C)Cc2ccc(C(=O)Nc4ccccc4N)cc2)[C@H](C)CN([C@H](C)CO)C3=O)cc1,-2,·,125*
O=c1c(-c2ccc(O)cc2)coc2cc(O[C@@H]3O[C@H](CO)[C@@H](O)[C@H](O)[C@H]3O)cc(O)c12,1,-4,96*
C[C@H]1CN([C@@H](C)CO)C(=O)c2cc(NC(=O)Nc3ccc(C(F)(F)F)cc3)ccc2O[C@H]1CN(C)Cc1ccc(C(=O)O)cc1,3,-2,8
C[C@@H]1CN([C@@H](C)CO)C(=O)c2cccc(NC(=O)Nc3ccc(C(F)(F)F)cc3)c2O[C@H]1CN(C)C(=O)Nc1cccc2ccccc12,-4,·,106*
COc1c(OC)c2c(C)cccc2oc1=O,2,0,1
C[C@H]1CN([C@@H](C)CO)C(=O)Cc2cc(NC(=O)Nc3ccccc3)ccc2O[C@H]1CN(C)S(=O)(=O)c1ccccc1,2,-4,39
